Test results reported in PubChem BioAssay (NCATS).
Records with an inconclusive call do not appear. The source made the active and inactive calls. The call rests on the fitted dose curve; in most records, active means well fitted cell-killing curve with a large enough effect; inconclusive means small, poorly fitted or top-dose-only effect, or effect the other way; inactive means flat fitted curve, though single readings scatter.

Key:
Assay in all cases: Primary qHTS to identify gynecologic anti-cancer compounds using libraries of approved drugs and bioactive compounds (AID 1345084); further: nearly all actives have a fitted effect of over 55% in size
Conditions in all cases: Gynecologic cancer cell panel viability, ATPlite luminescence, 48 h; series mostly up to 57.5 µM
SKOV3 = test system: SKOV3
Method in brief: (§1)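 In this quantitative HTS, cell killing is estimated from loss of ATP-dependent luciferase light. Cells see five compound concentrations over a 48 h exposure.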

Tov-21-G = test system: Tov-21-G
Method in brief: as §1

Tov112D = test system: Tov112D
Method in brief: as §1
On the % scale 0 is the no-effect control and ±100 the full control effect.

CC(C)C1=CC2=CCC3[C@](C)(CCC[C@@]3(C)C(=O)O)C2CC1=O (stereo not given in full)
inactive: Potency (SKOV3) | Potency (Tov-21-G) | Potency (Tov112D)

C[C@H]1C[C@H]2[C@@H]3CCC4=CC(=O)C=C[C@]4(C)[C@@]3(F)[C@@H](O)C[C@]2(C)[C@@]1(O)C(=O)COP(=O)(O)O
inactive: Potency (SKOV3) | Potency (Tov-21-G) | Potency (Tov112D)

COC(=O)C1=CO[C@@H](O[C@@H]2O[C@H](COC(=O)/C=C/c3cc(OC)c(O)c(OC)c3)[C@@H](O)[C@H](O)[C@H]2O)[C@@H]2C(CO)=CC[C@H]12
inactive: Potency (SKOV3) | Potency (Tov-21-G) | Potency (Tov112D)

CCn1nnnc1NCc1ccc(C(C)C)cc1
inactive: Potency (SKOV3) | Potency (Tov-21-G) | Potency (Tov112D)

C[C@@H]1O[C@@H](O[C@H]2[C@H](OC(=O)C34CCC5(C)C(=CCC6C7(C)CC(O)C(O[C@@H]8O[C@H](C(=O)O)[C@@H](O)[C@H](O)[C@H]8O)C(C)(C(=O)O)C7CCC65C)C3CC(C)(C)CC4O)O[C@H](C)[C@@H](O)[C@@H]2O)[C@H](O)[C@@H](O[C@@H]2OC[C@](O)(CO)[C@H]2O[C@@H]2O[C@H](CO)[C@@H](O)[C@H](O)[C@H]2O)[C@H]1O (stereo not given in full)
inactive: activity change, negative = cytotoxicity (SKOV3) 13.1% [at 6.55 µM] | activity change, negative = cytotoxicity (Tov-21-G) -3.03% [at 6.55 µM] | activity change, negative = cytotoxicity (Tov112D) 10.3% [at 6.55 µM]

C=C1[C@H]2[C@H](O[C@@H]3O[C@H](COC(=O)/C=C/c4cc(OC)c(O)c(OC)c4)[C@@H](O)[C@H](O)[C@H]3O)OC=C(C(=O)O)[C@H]2C[C@@H]1O
inactive: Potency (SKOV3) | Potency (Tov-21-G) | Potency (Tov112D)

CC(NC(=O)CC(=O)O)c1nc2ccccc2c(=O)[nH]1 (stereo not given)
inactive: Potency (SKOV3) | Potency (Tov-21-G) | Potency (Tov112D)

C=C1[C@H]2CC[C@]3(O)[C@@](CC[C@@H]4[C@](C)(C(=O)O)CCC[C@]43C)(C2)[C@H]1OC(=O)/C(C)=C\C
inactive: Potency (SKOV3) | Potency (Tov-21-G) | Potency (Tov112D)

CC1CCC2(NC1)OC1C(=O)C3C4CCC5CC(O[C@@H]6O[C@H](CO)[C@@H](O)[C@H](O)[C@H]6O[C@@H]6O[C@@H](C)[C@H](O)[C@@H](O)[C@H]6O)CCC5(C)C4CCC3(C)C1C2C (stereo not given in full)
inactive: Potency (SKOV3) | Potency (Tov-21-G) | Potency (Tov112D)

COC1=CC(=O)O[C@@H](CCc2ccccc2)[C@@H]1O
inactive: Potency (SKOV3) | Potency (Tov-21-G) | Potency (Tov112D)

C[C@@H]1O[C@@H](O[C@@H]2[C@@H](O)[C@@H](O)[C@H](O[C@@H]3[C@@H](O)[C@@H](O[C@]4(CO)O[C@H](CO)[C@@H](O)[C@@H]4OC(=O)/C=C/c4ccc(O)cc4)O[C@H](CO)[C@H]3OC(=O)/C=C/c3ccc(O)cc3)O[C@H]2C)[C@H](O)[C@H](O)[C@H]1O
inactive: activity change, negative = cytotoxicity (SKOV3) -21.8% [at 11.6 µM] | activity change, negative = cytotoxicity (Tov-21-G) -2.88% [at 11.6 µM] | activity change, negative = cytotoxicity (Tov112D) -1.04% [at 11.6 µM]

CC1=CC(=O)CC(C)(CO[C@@H]2O[C@H](CO)[C@@H](O)[C@H](O)[C@H]2O)C1(O)/C=C/C(C)=C/C(=O)O (stereo not given in full)
inactive: Potency (SKOV3) | Potency (Tov-21-G) | Potency (Tov112D)

C[C@]1(O)CC[C@@H]2C(C(=O)O)=CO[C@@H](O[C@@H]3O[C@H](COC(=O)c4ccc(O)cc4)[C@@H](O)[C@H](O)[C@H]3O)[C@@H]21
inactive: Potency (SKOV3) | Potency (Tov-21-G) | Potency (Tov112D)

CC(C)[C@@H](C)/C=C/[C@@H](C)[C@H]1CC[C@H]2C3=CC=C4C[C@@H](O)CC[C@]4(C)[C@H]3CC[C@]12C
inactive: Potency (SKOV3) | Potency (Tov-21-G) | Potency (Tov112D)

COc1c(C)c(C(=O)c2ccc(N)c(C(=O)O)c2)n2ccccc12
inactive: Potency (SKOV3) | Potency (Tov-21-G) | Potency (Tov112D)

CC(C)C1=CC2=CCC3[C@](C)(CCC[C@@]3(C)C(=O)O)C2CC1O (stereo not given in full)
inactive: Potency (SKOV3) | Potency (Tov-21-G) | Potency (Tov112D)

CC(O)C(O)/C=C/C=C/C(=O)O[C@@H]1C=C2COC(=O)[C@]2(O)[C@@]2(C)CCCC(C)(C)C12 (stereo not given in full)
inactive: Potency (SKOV3) | Potency (Tov-21-G) | Potency (Tov112D)

C/C(=C/CCC(CO)C1CCC2(C)C3CCC4C(C)(C)C(OC5OC(CO)C(O)C(O)C5O)CC(O)C45CC35CCC12C)COC1OC(CO)C(O)C(O)C1O (stereo not given)
inactive: Potency (SKOV3) | Potency (Tov-21-G) | Potency (Tov112D)

Clc1ccc(CN[C@H]2CCN(c3ncc(Br)cn3)C2)c(Cl)c1
inactive: Potency (SKOV3) | Potency (Tov-21-G) | Potency (Tov112D)

C/C=C/C=C/C(CC(=O)O)Nc1ccc(C=O)cc1 (stereo not given)
inactive: Potency (SKOV3) | Potency (Tov-21-G) | Potency (Tov112D)

CC1(C)C[C@H]2C3=CCC4[C@@]5(C)CC[C@H](O[C@H]6O[C@H](C(=O)O)[C@@H](O)[C@H](O)[C@H]6O[C@H]6O[C@H](CO)[C@@H](O)[C@H](O)[C@H]6O[C@@H]6O[C@H](CO)[C@@H](O)[C@H](O)[C@H]6O)[C@](C)(CO)C5CC[C@@]4(C)[C@]3(C)CC[C@@]2(C)[C@H](O[C@@H]2OC[C@H](O)[C@H](OC3O[C@H](CO)[C@@H](O)[C@H](O)[C@H]3O)[C@H]2O)[C@@H]1O (stereo not given in full)
inactive: activity change, negative = cytotoxicity (SKOV3) -2.8% [at 6.55 µM] | activity change, negative = cytotoxicity (Tov-21-G) 3.65% [at 6.55 µM] | activity change, negative = cytotoxicity (Tov112D) -3.08% [at 6.55 µM]

Cc1ccc2c(c1)C=Cc1cc(C)ccc1C2c1cn(Cc2ccc(C(=O)Nc3nn[nH]n3)o2)c(=O)[nH]c1=S
inactive: Potency (SKOV3) | Potency (Tov-21-G) | Potency (Tov112D)

COc1ccccc1[C@@H]1C2=C(CC(C)(C)CC2=O)Nc2n[nH]c(C(F)(F)F)c21
inactive: Potency (SKOV3) | Potency (Tov-21-G) | Potency (Tov112D)

NCc1c[nH]c(=S)n1C1CCc2c(F)cc(F)cc2C1 (stereo not given)
inactive: Potency (SKOV3) | Potency (Tov-21-G) | Potency (Tov112D)

C=C1CCC2C(C)(C(=O)O)CC(O)CC2(C)C1CC/C(C)=C/C(=O)O (stereo not given)
inactive: Potency (SKOV3) | Potency (Tov-21-G) | Potency (Tov112D)

C[C@@H]1C[C@H](O)/C=C/[C@H](O)[C@@H](O)CC(=O)O1
inactive: Potency (SKOV3) | Potency (Tov-21-G) | Potency (Tov112D)

CC(C)(O)CNc1nc(Nc2ccnc(C(F)(F)F)c2)nc(-c2cccc(C(F)(F)F)n2)n1
inactive: Potency (SKOV3) | Potency (Tov-21-G) | Potency (Tov112D)

CC(=O)O[C@@H]1C[C@]2(C)[C@@]3(CCC4[C@@]5(C)CC[C@H](O[C@@H]6O[C@H](C(=O)O)[C@@H](O)[C@H](O[C@@H]7O[C@H](CO)[C@H](O)[C@H](O)[C@H]7O[C@@H]7O[C@@H](C)[C@H](O)[C@@H](O)[C@H]7O[C@@H]7OC[C@](O)(CO)[C@H]7O)[C@H]6O[C@@H]6O[C@H](CO)[C@H](O)[C@H](O)[C@H]6O)C(C)(C)C5CC[C@]42C)O[C@@H](O)[C@]12C3CC(C)(C)[C@@H](OC(=O)/C=C/c1ccc(O)c(O)c1)[C@@H]2OC(=O)/C=C/c1ccccc1 (stereo not given in full)
inactive: activity change, negative = cytotoxicity (SKOV3) 3.32% [at 6.55 µM] | activity change, negative = cytotoxicity (Tov-21-G) 17% [at 6.55 µM] | activity change, negative = cytotoxicity (Tov112D) 6.15% [at 6.55 µM]

C/C(=C\CO)CC/C=C(\C)C(=O)O[C@H]1[C@H](OC2OC=C(C(=O)O)C3CCC(C)(O)C23)O[C@H](CO)[C@@H](O)[C@@H]1O (stereo not given in full)
inactive: Potency (SKOV3) | Potency (Tov-21-G) | Potency (Tov112D)

COc1cc(/C=C/C(=O)OC[C@H]2O[C@H](O[C@]3(CO)O[C@H](CO)[C@@H](O)[C@@H]3O)[C@H](O)[C@@H](O)[C@@H]2O)cc(OC)c1O
inactive: Potency (SKOV3) | Potency (Tov-21-G) | Potency (Tov112D)

CCOC(=O)c1c(C)nn(-c2cccc([N+](=O)[O-])c2)c1C
inactive: Potency (SKOV3) | Potency (Tov-21-G) | Potency (Tov112D)

CN1C(=O)c2ccccc2-n2c(nc3ccccc3c2=O)[C@@]12O[C@H]2c1ccccc1
inactive: Potency (SKOV3) | Potency (Tov-21-G) | Potency (Tov112D)

CC1=CC(=O)OC(C)(CC(C)(O)C(=O)O)C1 (stereo not given)
inactive: Potency (SKOV3) | Potency (Tov-21-G) | Potency (Tov112D)

CC(=O)N(O)CCCCCN1C(=O)CCC1=O
inactive: Potency (SKOV3) | Potency (Tov-21-G) | Potency (Tov112D)

CCC(C)(O)C(O)C(=O)OCc1ccc(O[C@@H]2O[C@H](CO)[C@@H](O)[C@H](O)[C@H]2O)cc1 (stereo not given in full)
inactive: Potency (SKOV3) | Potency (Tov-21-G) | Potency (Tov112D)

NC(=O)c1ccc(OCC2NC(=O)C3CCCN3C2=O)cc1 (stereo not given)
inactive: Potency (SKOV3) | Potency (Tov-21-G) | Potency (Tov112D)

O=C(O[C@@H]1O[C@H](CO)[C@@H](O)[C@H](O)[C@H]1O)c1c(O)cc(O)cc1/C=C/c1ccccc1
inactive: Potency (SKOV3) | Potency (Tov-21-G) | Potency (Tov112D)

CCNC(=O)CCC/C=C\C[C@@H]1[C@@H](/C=C/C(O)CCc2ccccc2)[C@@H](O)C[C@@H]1O (stereo not given in full)
inactive: Potency (SKOV3) | Potency (Tov-21-G) | Potency (Tov112D)

COc1cccc(-n2nc(C(=O)O)cc2-c2ccc(C3CCCCC3)c(Cl)c2)c1
inactive: Potency (SKOV3) | Potency (Tov-21-G) | Potency (Tov112D)

CO[C@@]12CC3[C@@H]([C@@H](O)[C@@H](OC(C)=O)C4[C@](C)(COC(C)=O)CCC[C@]34C)[C@@H](C)C1=CC(=O)O2 (stereo not given in full)
inactive: Potency (SKOV3) | Potency (Tov-21-G) | Potency (Tov112D)
